Bioassay records from PubChem BioAssay.
This is a sample that favours compounds with a hit; in the whole collection about 2.3% have one here.
C diff HTS: C. difficile growth inhibitors, primary screen, HTS; Clostridium difficile clinical isolate growth, OD600, 24 h; active compounds read low; growth activity, negative = inhibition, % at 16 µg/mL (by protocol); 86,000 tested, 0.25% active; AID 1259249, 2017;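 active means mean growth activity at or below -80% and every replicate also at or below -80%; inconclusive means mean at or below -80% but some replicate above -80%; inactive means mean growth activity above -80%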;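 further: 0% = DMSO wells and -100% = levofloxacin 16 µg/mL wells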
Pf Dd2 growth: P. falciparum Dd2 growth inhibitors, primary screen, SYBR Green fluorescence, single dose replicates | 72 h; active compounds read low | activity change, % at 10 µM | 94,000 tested, 2.3% active; in the data active means activity change below about -80%; inconclusive means no clear call, values can overlap the other calls
The depositor's hits bear a star; ? = inconclusive; nt = not tested or not shown; ! = not confirmed by another sample.

SMILES | C diff HTS | Pf Dd2 growth
C[C@H](CO)N1C[C@H](C)[C@H](CN(C)Cc2ccc(C(=O)Nc3ccccc3N)cc2)Oc2ccc(NC(=O)CCC(F)(F)F)cc2C1=O | nt | -81*
O=C(C[C@@H]1CC[C@@H]2[C@H](COC[C@@H](O)CN2S(=O)(=O)c2ccccc2)O1)NCc1ccc(-c2ccccc2)cc1 | 91 | -90*
CC=Cc1ccc2n(c1=O)C[C@H]1[C@H](CO)[C@@H](C(=O)NCC3CCCCC3)[C@@H]2N1C(=O)CC (mixture of isomers) | 0 | 7
CCCN(C)C[C@H]1OCCCC[C@H](C)Oc2ccc(N(C)C)cc2C(=O)N([C@@H](C)CO)C[C@H]1C | 0 | nt
C[C@@H]1CN([C@H](C)CO)S(=O)(=O)c2ccc(C3=CCCCC3)cc2O[C@@H]1CN(C)S(=O)(=O)c1ccc(F)cc1 | 6 | -55
C[C@H](CO)N1C[C@H](C)[C@@H](CN(C)Cc2ccc(C(=O)O)cc2)Oc2c(NC(=O)Nc3ccccc3)cccc2C1=O | 1 | -3
CO[C@@H]1CN(C)C(=O)c2ccc(NC(=O)c3cnccn3)cc2OC[C@H](C)N(C(C)=O)C[C@@H]1C | 1 | 11
COc1ccc2c3c([nH]c2c1)[C@@H](CO)N(Cc1ccccc1Cl)CC31CCN(C(=O)C2CC2)CC1 | 7 | -87*
CO[C@H]1CN(C)C(=O)c2ccc(NC(=O)Nc3ccc(C(F)(F)F)cc3)cc2OC[C@H](C)NC[C@H]1C | nt | -90*
COc1ccc2c3c(n(C)c2c1)[C@@H](CO)N(C(=O)CN(C)C)CC31CCN(C(=O)CN(C)C)CC1 | 2 | 14
C[C@H](CO)N1C[C@H](C)[C@H](CN(C)C(=O)Nc2ccc(F)cc2)Oc2ccc(NC(=O)Nc3cccc4ccccc34)cc2CC1=O | -3 | -20
C[C@@H]1CN([C@H](C)CO)C(=O)c2cc(NC(=O)Nc3ccc(F)cc3)ccc2O[C@@H](C)CCCCO[C@@H]1CN(C)Cc1ccc(C(F)(F)F)cc1 | nt | -82*
COc1ccc2c3c([nH]c2c1)[C@H](CO)N(Cc1cc(F)ccc1F)CC31CN(C(=O)CN(C)C)C1 | -3 | ?
CCCC#Cc1ccc2c(c1)O[C@H](CN(C)C(=O)c1ccccc1)[C@@H](C)CN([C@H](C)CO)S2(=O)=O | -1 | -30
COc1ccc2c3c(n(C)c2c1)[C@@H](CO)NCC31CCN(Cc2ccc(Cl)cc2)CC1 | nt | 0
COc1ccc2c3c(n(C)c2c1)[C@@H](CO)N(Cc1ccc2c(c1)OCO2)CC31CCN(C(=O)c2ccc3c(c2)OCO3)CC1 | 1 | -76
C[C@@H]1CN([C@H](C)CO)C(=O)c2cc(NC(=O)CCCN(C)C)ccc2O[C@@H](C)CCCCO[C@@H]1CN(C)Cc1ccc(C(F)(F)F)cc1 | 6 | -87*
CO[C@H]1CN(C)C(=O)c2cc(NC(=O)c3cccc(F)c3)ccc2OC[C@@H](C)N(CC2CC2)C[C@@H]1C | nt | -6
C[C@H](CO)N1C[C@H](C)[C@H](CN(C)C(=O)CN(C)C)Oc2cc(C#CC(C)(C)O)ccc2S1(=O)=O | -3 | 63
C[C@H]1CCCCO[C@@H](CN(C)C(=O)Nc2cccc3ccccc23)[C@@H](C)CN([C@@H](C)CO)C(=O)c2cc(NC(=O)Cc3ccccc3)ccc2O1 | 12 | -92*
C[C@H](CO)N1C[C@H](C)[C@@H](CN(C)C(=O)c2ccccc2)OCc2ccccc2-c2c(n(C)c3ccccc23)C1=O | nt | -41
O=C(Nc1ccc(Cl)cc1)N[C@H]1CC[C@H](CCn2cc(C3(O)CCCC3)nn2)O[C@H]1CO | nt | -10
O=C(C[C@@H]1C=C[C@@H](NC(=O)C2CCC2)[C@H](CO)O1)NC1CCC1 | -1 | -87*
C[C@@H]1CN([C@H](C)CO)C(=O)c2cccc(NC(=O)CCCCCC(=O)Nc3ccccc3N)c2O[C@@H]1CN(C)CC1CC1 | 7 | -45
O=C(C[C@@H]1C[C@H]2c3cc(NC(=O)NC4CCCC4)ccc3O[C@H]2[C@H](CO)O1)NC1CCCC1 | nt | -6
SMILES | C diff HTS | Pf Dd2 growth
O=C(C[C@@H]1C[C@@H]2c3cc(NC(=O)c4cccnc4)ccc3O[C@@H]2[C@@H](CO)O1)NCc1ccncc1 | -1 | 5
Cc1noc(C)c1NC(=O)N(C)C[C@@H]1Oc2ccc(NS(=O)(=O)c3cn(C)cn3)cc2CC(=O)N([C@@H](C)CO)C[C@H]1C | -5 | 40
O=C(C[C@H]1C[C@@H]2c3cc(NC(=O)CC4CC4)ccc3O[C@@H]2[C@H](CO)O1)NCc1ccncc1 | 0 | 19
C[C@@H]1CN([C@H](C)CO)C(=O)c2c(c3ccccc3n2C)-c2ccccc2CO[C@H]1CN(C)C(=O)[C@H](C)c1ccccc1 | 0 | -84*
O=C(Nc1cc(F)ccc1F)N1CC(=O)N2[C@H](C1)[C@@H](c1ccc(C#CC3CCCCC3)cc1)[C@@H]2CO | -36 | -29
O=C(C[C@@H]1CC[C@H]2[C@@H](COC[C@H](O)CN2C(=O)Nc2ccc(F)cc2)O1)NC1Cc2ccccc2C1 | nt | -3
CCCN(C)C[C@H]1OCCCC[C@H](C)Oc2ccc(NC(=O)Nc3ccc4c(c3)OCO4)cc2C(=O)N([C@@H](C)CO)C[C@@H]1C | 1 | nt
Cc1noc(C)c1S(=O)(=O)N(C)C[C@H]1OCCCC[C@@H](C)Oc2ccc(NC(=O)Nc3ccc(F)cc3)cc2C(=O)N([C@H](C)CO)C[C@@H]1C | -7 | -5
C[C@H](CO)N1C[C@H](C)[C@@H](CN(C)S(=O)(=O)c2ccccc2)OCc2ccccc2-c2c(n(C)c3ccccc23)C1=O | nt | -71
COCC(=O)N1CC2(C1)CN(Cc1ccccc1F)[C@H](CO)c1[nH]c3cc(OC)ccc3c12 | 9 | -88*
Cc1ccc(S(=O)(=O)N(C)C[C@H]2OCCCC[C@@H](C)Oc3ccc(NC(=O)Nc4ccc(C(F)(F)F)cc4)cc3C(=O)N([C@@H](C)CO)C[C@@H]2C)cc1 | 1 | -79
COc1ccc(NC(=O)N2C[C@@H]3[C@H](c4ccccc42)[C@@H](CO)N3C(=O)C2CC2)cc1 | -3 | 9
CC(C)C#Cc1cnc2c(c1)C(=O)N([C@H](C)CO)C[C@H](C)[C@H](CN(C)C(=O)Cc1ccccn1)O2 | -1 | 18
COc1ccc2c3c(n(C)c2c1)[C@H](CO)N(C(=O)c1ccccc1)CC31CCN(C(C)=O)CC1 | -1 | -36
COCC(=O)N(C)C[C@@H]1Oc2cc(C#C[C@H](C)O)ccc2S(=O)(=O)N([C@@H](C)CO)C[C@H]1C | -2 | nt
C[C@H](CO)N1C[C@H](C)[C@@H](CN(C)C(=O)Nc2cccc(Cl)c2Cl)OCc2ccccc2-c2c(n(C)c3ccccc23)C1=O | 18 | -46
Cc1ccc(S(=O)(=O)N(C)C[C@H]2Oc3c(NC(=O)CCCCCC(=O)Nc4ccccc4N)cccc3C(=O)N([C@@H](C)CO)C[C@H]2C)cc1 | 4 | -91*
Cc1cccc(-c2ccc(C3[C@@H]4CN(Cc5cccc(F)c5)C[C@H]3N4)cc2)c1 (some centres not stated) | -97* | 15
Cc1noc(C)c1S(=O)(=O)Nc1ccc2c(c1)C(=O)N([C@@H](C)CO)C[C@@H](C)[C@@H](CN(C)Cc1ccc(Cl)c(Cl)c1)OCCCC[C@@H](C)O2 | 7 | -82*
C[C@@H]1CN([C@H](C)CO)C(=O)c2cc(NC(=O)Nc3ccc(F)cc3)ccc2O[C@@H](C)CCCCO[C@@H]1CN(C)C(=O)C1CCCCC1 | 3 | -92*
